# Measurements from PubChem BioAssay AID1851 (National Center for Advancing Translational Sciences (NCATS), 2009).
# Screen size: about 16,000 compounds; about 5,800 (36%) were called active. About 23% were inconclusive and are not listed. The list shows a part of the results. Values without a mark were called inactive. The call rests on the fitted dose curve; in most records, active means well fitted curve in the direction sought with a large enough effect; inconclusive means small, poorly fitted or top-dose-only effect, or effect the other way; inactive means no such curve, though single readings can be large or run the other way.
# Target: Cytochrome P450 2C19 (Homo sapiens) (UniProt P33261)
# Test: Cytochrome panel assay with activity outcomes
# Conditions: recombinant CYP, pro-luciferin dealkylation, luminescence, p450-cyp2c19; series mostly up to 57.1 µM; activity, negative = inhibition: at the top concentration
# On the % scale 0 is the no-effect control and ±100 the full control effect.
# Sequence of Cytochrome P450 2C19 (Homo sapiens) (P33261 whole entry, looked up): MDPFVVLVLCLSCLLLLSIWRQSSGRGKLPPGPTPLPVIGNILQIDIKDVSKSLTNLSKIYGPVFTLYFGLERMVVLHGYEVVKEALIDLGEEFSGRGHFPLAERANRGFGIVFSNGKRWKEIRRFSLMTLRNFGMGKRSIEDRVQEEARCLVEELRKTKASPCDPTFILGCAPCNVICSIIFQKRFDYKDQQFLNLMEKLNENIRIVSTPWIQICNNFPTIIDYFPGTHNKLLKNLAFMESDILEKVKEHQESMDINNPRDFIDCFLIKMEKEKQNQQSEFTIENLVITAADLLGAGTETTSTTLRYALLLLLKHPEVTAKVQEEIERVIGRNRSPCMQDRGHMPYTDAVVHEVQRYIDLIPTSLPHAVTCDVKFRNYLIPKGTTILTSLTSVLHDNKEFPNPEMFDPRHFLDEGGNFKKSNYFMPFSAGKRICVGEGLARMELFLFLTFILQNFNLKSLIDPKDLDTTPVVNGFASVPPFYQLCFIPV
Structure (SMILES),"activity, negative = inhibition",AC50
CN1CCN(c2ncc3nc(-c4cn(C)c5ccccc45)c(=O)n(-c4ccccc4)c3n2)CC1,-27.7%,
Cc1ccc(-n2nnnc2C(=Cc2ccc(N(C)C)cc2)c2nnnn2-c2ccc(C)cc2)cc1,,1.26 µM (active)
CCOC(=O)c1cc2sc(C)cc2n1CCCN1C(=O)c2ccccc2C1=O,,3.98 µM (active)
CC1CCC(=NNC(=O)Cc2ccccc2)CC1 (stereo not drawn),,25.1 µM (active)
CN(CC(=O)O/N=C(\N)c1ccccn1)S(=O)(=O)c1ccccc1,-28.9%,
COc1ccc(C(=O)N2CCC3(CCN(C)CC3)CC2)cc1,-7.06%,
CNC(=O)c1sc(SC)cc1-c1ccc(Cl)cc1,,0.0562 µM (active)
O=C(c1cccc(F)c1)N1CCC2(CC1)CN(c1cccc(-c3ccccc3)c1)C2,1.93%,
O=C(N/N=C/c1cccc(OC2CSC2)c1)c1ccccc1O,,inactive
c1ccc(CNc2cc(-c3ccoc3)ncn2)cc1,-42.4%,
CCC(CC)C(=O)Nc1cccc(/C(C)=N\NC(=O)c2ccc(C)s2)c1,1.98%,
Cc1cc(NC(=O)c2cc(C(C)C)on2)no1,,14.1 µM (active)
c1ccc2c(c1)c1ccccc1n2Cn1c2ccccc2c2ccccc21,,0.398 µM (active)
CC(C)NC[C@H](O)c1ccc(NS(C)(=O)=O)cc1,,inactive
CC(=O)Nc1sc2c(c1CN1CCN(C)CC1)CCCC2,,6.31 µM (active)
COc1c(O)cc2c(c1O)[C@@H]1O[C@@H](CO)[C@@H](O)[C@@H](O)[C@@H]1OC2=O,32.9% [at 25.6 µM],
O=C(Nc1ccc(Cl)cc1Cl)c1cccc(N2C(=O)C=CC2=O)c1,,3.98 µM (active)
CN1CCN(c2ncc3nc(-c4cn(C)c5ccccc45)c(=O)n(CCc4ccccc4)c3n2)CC1,31.9%,
CC(=O)Nc1ccc(S(=O)(=O)NCCc2ccc(F)cc2)cc1,,5.01 µM (active)
Cn1cnc2c(NC3CCCC3)ncnc21,-28%,
COc1cccc(-c2nccc(-n3ccnc3)n2)c1,,2.51 µM (active)
Cc1cccc(CNc2ccnc(-c3ccccc3Cl)n2)c1,,1.26 µM (active)
CCCCNC(=O)Cc1coc2ccc3ccccc3c12,,3.16 µM (active)
COc1ccc(CNc2ncnc3ccc(-c4ccccc4CN(C)C)cc23)c(OC)c1,,15.8 µM (active)
O=C(O)C(Cl)(c1ccccc1)c1ccccc1,-2.62% [at 11.4 µM],

Structure (SMILES),"activity, negative = inhibition",AC50
COc1cc2c(cc1OC)[C@H](c1ccccc1)CN(C)CC2,-2.52%,
CCOC(=O)CSc1ncc(OC)c(Sc2ccc(Cl)cc2)n1,,1.78 µM (active)
CN(C)CCCn1c2ccccc2c2cnccc21,26.7% [at 11.4 µM],
O=C(Nc1ccc(S(=O)(=O)N2CCCCC2)cc1)c1ccc(CN2CCc3ccccc3C2)cc1,,7.94 µM (active)
Cc1cccc(CNc2ccnc(-c3ccoc3)n2)c1,,10 µM (active)
COc1cccc(C2=NOC(C(=O)NCCN3CCOCC3)C2)c1 (stereo not drawn),-20.2%,
COC(=O)c1ccccc1NC(=O)c1cc2nc(C3CC3)cc(C(F)(F)F)n2n1,-7.71%,
COc1ccccc1CN1CC[C@@]2(CCCN(S(C)(=O)=O)C2)C1,-26.4%,
Cc1ccc(S(=O)(=O)N[C@H]2COC(=O)C/C=C\[C@H](C)[C@@H](NS(=O)(=O)c3ccc(C)cc3)COC(=O)C/C=C\[C@@H]2C)cc1,18.4% [at 11.4 µM],
Cc1ccc2c(c1)N(CCC(=O)NCC1CCCO1)C(=O)CO2 (stereo not drawn),-24%,
NS(=O)(=O)c1ccc(NCc2ccccc2OCc2ccccc2F)cc1,,6.31 µM (active)
CC(C)=CCc1c(C)nc2ccccc2c1C(=O)O,-28.7%,
CCCCCCCCN1C(=O)N(C)C(N(O)C(=O)NC)C1(C)C (stereo not drawn),,7.08 µM (active)
NC(=O)NC(=O)[C@H]1CCCC[C@@H]1C(=O)O,12.1% [at 11.4 µM],
COc1cc(NC(=S)Nc2ccc(S(=O)(=O)N3CCOCC3)cc2)cc(OC)c1OC,,10 µM (active)
Cc1nc2c(C#N)c(C)[nH]n2c(=O)c1Cc1ccccc1,-16.2%,
CCC(CC)c1nnc(NC(=O)COc2ccc3c(C)cc(=O)oc3c2)s1,-12.9%,
CCO/C(C)=N/n1c2nc3ccccc3nc2c2c(=O)n(CC(C)C)c(C)nc21,-24.5%,
CCNc1ncc2nc(-c3ccc(OC)cc3)c(=O)n(-c3ccc(OC)cc3)c2n1,9.96%,
O=C1CCC(c2ccccc2)=NN1c1nc2ccccc2s1,6.12% [at 11.4 µM],
CN1CCN(c2ccnc(-c3ccoc3)n2)CC1,-64.3%,
CC(=O)OC[C@@H]1O[C@@H](O/N=C2/C[C@@H](O)[C@@H](O)[C@@H]3[C@H]4C(=O)N(c5ccc(F)cc5F)C(=O)[C@@H]4CC[C@@H]23)[C@H](OC(C)=O)[C@H](OC(C)=O)[C@@H]1OC(C)=O,51.5% [at 11.4 µM],
Cc1cc(C)cc(C(=O)N(C)[C@H](Cc2ccc(-c3ccccc3)cc2)C(=O)N[C@@H](Cc2c[nH]c3ccccc23)C(=O)O)c1,,10 µM (active)
O=C(CCn1c(=S)[nH]c2ccccc2c1=O)NCCCN1CCOCC1,-13.4%,
O=C(O)C[n+]1ccccc1,-3.69% [at 11.4 µM],

Structure (SMILES),"activity, negative = inhibition",AC50
O=C(O)CN(CCN(CC(=O)O)CC(=O)O)CCN(CC(=O)O)CC(=O)O,-18.6%,
COc1ncc2nc(-c3cn(C)c4ccccc34)c(=O)n(-c3ccccc3)c2n1,9.08%,
CCOC(=O)N1CCN(c2nc(-c3ccco3)cc(C(F)(F)F)n2)CC1,,4.47 µM (active)
CCOC(=O)Cc1cc(=O)n2[nH]c(C)c(C#N)c2n1,31.1%,
CCSC1=C(C#N)C2(CCCCC2)C(C#N)=C(N)N1,,5.01 µM (active)
CN(C)c1ncnc2ccc(-c3cccnc3)cc12,-21.3%,
CCCC(=O)Nc1ccc2nc(SCC(=O)Nc3ccc(N4CCOCC4)c(Cl)c3)sc2c1,,3.98 µM (active)
O=C(c1cccc(F)c1)N1CCC[C@@]2(CCN(Cc3nccs3)C2)C1,,2.51 µM (active)
Cc1ccc(S(=O)(=O)NC(=O)Nc2ncn[nH]2)cc1,37.1% [at 11.4 µM],
Cc1ccc(C2C(=O)N(C3CCCC3)CC(=O)N2CC2COc3ccccc3O2)cc1 (stereo not drawn),,6.31 µM (active)
COc1ccccc1NC(=O)CN1CCN(c2ccccc2F)CC1,,2.51 µM (active)
COc1ccc2[nH]cc(CCNc3nc(-c4ccoc4)nc4ccccc34)c2c1,,1.58 µM (active)
N[C@@H](Cc1cccc([N+](=O)[O-])c1)C(=O)O,-6.46% [at 11.4 µM],
COc1ccc(CNc2cc(-c3ccccc3OC)ncn2)c(OC)c1,,2 µM (active)
CC(C)(C)NS(=O)(=O)c1ccc(NC(=O)c2cc(-c3ccccc3)nc3ccccc23)cc1,,2.82 µM (active)
COc1cc2c(CCNC(C)=O)c[nH]c2cc1O,-15.4%,
Cc1ccc(NCC(=O)N/N=C\c2ccc([N+](=O)[O-])o2)cc1,,8.91 µM (active)
CCc1cccc2c(C=C(C#N)C#N)cn(CC(=O)N3CCCCC3)c12,52.3%,
c1ccc(-c2ccc(N3CC4(CCNCC4)C3)cc2)cc1,-17.5%,
CCN(CC)c1ccc2cc(C(C)=O)c(=O)oc2c1,,1.58 µM (active)
CC(C)(CCc1nc2ccccc2[nH]1)C(=O)O,-0.413% [at 11.4 µM],
COc1ccc2[nH]cc(CCNc3cc(-c4ccccc4OC)ncn3)c2c1,,3.16 µM (active)
CCC(=O)Nc1cc(-c2nn(C)c(=O)c3ccccc23)ccc1N1CCCCC1,,15.8 µM (active)
Clc1ncccc1-c1nc2ccccc2n1Cc1ccccc1,,28.2 µM (active)
Cn1ncc2c(Cl)ncnc21,-3.14% [at 11.4 µM],

Structure (SMILES),"activity, negative = inhibition",AC50
CCOC(=O)c1ccc2nc(C)c(CCC(C)=O)c(Cl)c2c1,,5.62 µM (active)
CCOC(=O)Cc1c(C)nc2c(C#N)c[nH]n2c1=O,-24.9%,
CC1CCCN(C(=O)c2sc3cc([N+](=O)[O-])ccc3c2Cl)C1 (stereo not drawn),,3.98 µM (active)
COc1ccc(C(=O)N2CCC3(CC2)CN(C(=O)Nc2cccc(C#N)c2)C3)cc1,19.4%,
O=C(c1cc(C(F)(F)F)cc(C(F)(F)F)c1)N1CCC2(CC1)CCN(c1ncccn1)CC2,-29.9%,
COC(=O)[C@H]1C[C@@H]1[C@H](NC(C)=O)c1ccccc1,-28.9%,
COc1cccc(NC(=O)C2c3cc(OC)c(OC)cc3C(=O)N(C)C2c2cccnc2)c1 (stereo not drawn),-18.3%,
CO/N=C(\C)CCN1CCCCc2nc(C)c(C)cc21,-22.3% [at 11.4 µM],
C[N+]1(C)CCc2cc(O)c(O)cc2[C@H]1Cc1ccc(O)c(O)c1,26.9% [at 11.4 µM],
Cc1ccc(OC(=O)c2cccc(C(=O)Oc3ccc(C)cn3)n2)nc1,-1.57%,
COc1ccc(-c2nc3cnc(OC)nc3n(C)c2=O)cc1,,inactive
N=C1CCC[C@@H]1C(=S)SCCC(N)=O,-14.4% [at 11.4 µM],
Cn1c(=O)c2c(ncn2C[C@@H](O)CO)n(C)c1=O,-17.4% [at 25.6 µM],
CCC/C=C(\CCC)C(NS(=O)(=O)c1ccc(Cl)cc1)c1ccccc1 (stereo not drawn),,0.398 µM (active)
CN(C)Cc1ccccc1-c1nc(N2CCOCC2)c2ccccc2n1,30.7%,
COc1ccccc1CN1CCCC2(CCN(C(=O)c3cccn3C)CC2)C1,2.62%,
O=C1C2CCC(C(O)C2)N1Cc1ccccc1 (stereo not drawn),,15.8 µM (active)
CCOC(=O)C(/C(N)=N/C(=O)Nc1ccccc1)=C(\C)O,,17.8 µM (active)
C=CCN=C1CC(C)(C)CC(=O)/C1=C(/O)CCC(=O)OC,,14.1 µM (active)
NC(N)=N[C@H](CCC(=O)O)C(=O)O,28.8%,
Cc1ccc2nc(Cc3ccc(N)cc3)[nH]c2c1,,3.55 µM (active)
C#CCn1c(=O)c2c(ncn2C)n(C)c1=O,-7.88%,
CC(C)(C)NC(=O)Cn1cnc([N+](=O)[O-])n1,-15.5%,
